Source: the supplement of paper PMC10338343
± gives the standard deviation.

What follows are sequences tested on EfPiwi piRISC loaded with piRNA #1 (26 nt) (assay: pre-steady-state target cleavage rate (min^-1); auxiliary factor: 500 nM Ephydatia muelleri Gtsf1; guide: piRNA #1 5'p-UGAGGUAGUAGGUUGUAUAGUAUCCA; MIWI and MILI are mouse PIWI proteins and EfPiwi is from a freshwater sponge; tags in brackets are library labels; higher = faster piRNA-guided slicing of the target).
Procedure, shortened: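 For Cleave-'n-Seq, a transcribed, DNA-blocked target RNA library […] met 1 nM active affinity-purified piRISC with one synthetic guide at 33 °C for 0–8 or 0–960 min in HEPES–potassium acetate buffer, with or without 500 nM GTSF1 partner protein. Uncleaved targets were sequenced and normalised to depth and weakly complementary targets, with three trials pooled and k3 capped at 0.0001 min^-1. A burst-and-steady-state fit supplied the pre-steady-state cleavage rate.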

GGAGUGCAUACUAUACUACCUACUACCUCA and GGAGACCUUACUAUACAACCUAGUACCACA are within error of each other in “pre-steady-state target cleavage rate” value: 0.00588 ± 0.0029 for the first, 0.00255 ± 0.0023 for the second.

First: GGAGAGGAUACUUAUACAACCUACUACCUCA
Second: GGAGUGGAUACUAUACAACCUACCACCUCA
The “pre-steady-state target cleavage rate” value of the first is higher: 0.112 ± 0.045 for the first, 0.00271 ± 0.0014 for the second.

GGAGACGAUACAUAUACAACCUACUACCUCA and GGAGUGGAUACUAUACAUCCUUCUACCUCA are within error of each other in “pre-steady-state target cleavage rate” value: 0.00804 ± 0.0033 for the first, 0.00476 ± 0.0022 for the second.

First: GGAGACGAUACUAUACAACCUACUACCUCC [g2:g24:cont:t1C]
Second: GGAGACCAUACUAUACAUCCAACUACCUCA
The “pre-steady-state target cleavage rate” value of the first is higher: 0.0508 ± 0.017 for the first, 0.00245 ± 0.0022 for the second.

GGAGAGGAUACUAUACAACGUACUACCUCA and GGAGACCUAUCUAUAACAACCUACUACCUCA are within error of each other in “pre-steady-state target cleavage rate” value: 0.0053 ± 0.0021 for the first, 0.00453 ± 0.0037 for the second.

First: GGAGACGAUACUAUACAACCAACUACGUCA
Second: GGAGAGGAUACUAUACAACCUACUACCUCCA
The “pre-steady-state target cleavage rate” value of the first is lower: 0.00251 ± 0.0018 for the first, 0.142 ± 0.054 for the second.

GGAGUGGAUACUAUACAACGUACUACCUGA and GGAGAGGAUCUAUACAACCUACUACCUCA are within error of each other in “pre-steady-state target cleavage rate” value: 0.00457 ± 0.0015 for the first, 0.00612 ± 0.0048 for the second.

GGAGUGGAUACUAUACAACCUACACCUCA and GGAGACCUAACUAUACAACGUACUACGUCA are within error of each other in “pre-steady-state target cleavage rate” value: 0.00338 ± 0.0018 for the first, 0.00291 ± 0.0026 for the second.

GGAGAGGAUACUAUACAACCUACUCACCUCA and GGAGUCGAUACUAUACAACCUUCUACCUCA are within error of each other in “pre-steady-state target cleavage rate” value: 0.00339 ± 0.0021 for the first, 0.00622 ± 0.0028 for the second.

GGAGAGGAUACUUUACAACCAACUACCUCA and GGAGACCAUACAAAACAACCUACUACCUCA are within error of each other in “pre-steady-state target cleavage rate” value: 0.00291 ± 0.0016 for the first, 0.00423 ± 0.0037 for the second.

GGAGACGAUUCUAUACAACCUACUACCUCA and GGAGAGGAUACUAUACAACCUGCUACCUCA are within error of each other in “pre-steady-state target cleavage rate” value: 0.0774 ± 0.03 for the first, 0.114 ± 0.043 for the second.

GGAGUGGAUACUAUACAACCUACUGACCUCA and GGAGACCAUGCUAUACAACCUACUACCUCA are within error of each other in “pre-steady-state target cleavage rate” value: 0.00401 ± 0.0014 for the first, 0.00746 ± 0.0043 for the second.

GGAGUGGAUACUAUACAACCGUACUACCUCA and GGAGACGAUAUUAUACAACCUACUACCUCA are within error of each other in “pre-steady-state target cleavage rate” value: 0.00658 ± 0.0027 for the first, 0.00616 ± 0.0034 for the second.

Going from GGAGAGGAUAUUAUACAACCUACUACCUCA to GGAGACGUUACUAUACAACCUACUACCACA, the “pre-steady-state target cleavage rate” value falls from 0.0615 ± 0.023 to 0.00242 ± 0.0022.

GGAGAGGAUACAAUACAACCUACUAGCUCA and GGAGACCUUACUAUACAACCUACUACGUGA are within error of each other in “pre-steady-state target cleavage rate” value: 0.00253 ± 0.0018 for the first, 0.00535 ± 0.0036 for the second.

GGAGACCAUACGAUACAACCUACUACCUCA and GGAGACCAUACAAUACAACCUACUACCUCA are within error of each other in “pre-steady-state target cleavage rate” value: 0.00769 ± 0.0035 for the first, 0.0108 ± 0.0032 for the second.

GGAGAGGAUACUGAUACAACCUACUACCUCA and GGAGUGGAUACUAUACUACCUUCUACCUCA are within error of each other in “pre-steady-state target cleavage rate” value: 0.00615 ± 0.0037 for the first, 0.00331 ± 0.0022 for the second.

GGAGAGGUUACUAUACAACCUACUACCUGA and GGAGACCAUACUAUACAACCUACUACGUGA are within error of each other in “pre-steady-state target cleavage rate” value: 0.00474 ± 0.0019 for the first, 0.0051 ± 0.0028 for the second.

First: GGAGUCGAUACUAUACAACCUAGUACCUCA
Second: GGAGACGAAACUAUACAACCUACUACCUCA
The “pre-steady-state target cleavage rate” value of the first is lower: 0.00334 ± 0.0014 for the first, 0.0619 ± 0.022 for the second.

GGAGACCUAACUAUACAACCUACCACCUCA and GGAGUGGAUACAAUACAACCUACUACCACA are within error of each other in “pre-steady-state target cleavage rate” value: 0.00588 ± 0.0042 for the first, 0.00323 ± 0.0018 for the second.
